Measured values from PubChem BioAssay (NCATS).
Results filed as inconclusive are left out. Entries that show only a call come without a potency. Activity calls are given as the source filed them. The call rests on the fitted dose curve; in most records, active means well fitted cell-killing curve with a large enough effect; inconclusive means small, poorly fitted or top-dose-only effect, or effect the other way; inactive means no such curve, though single readings can be large or run the other way.

Assay: Quantitative highthroughput screen to assess conditional lethalithy of NOMO1 cells grown in Human Plasma-Like Medium with dialyzed fetal bovine serum (HPLM+ds) (AID 1963878); further: nearly all actives have a fitted effect of over 35% in size
Details: NOMO1 AML cells in HPLM+ds, CellTiter-Glo viability, 48 h; series mostly up to 45.8 µM
Description: Assay Provider: Jason Cantor Ph.D.
Department of Biochemistry
University of Wisconsin-Madison, Madison, WI, USA
Chemical screening studies have identified drug sensitivities across hundreds of cancer cell lines but most putative therapeutics fail to translate. Discovery and development of drug candidates in models that more accurately reflect nutrient levels in human blood is a major challenge. Here we performed high-throughput screens in conventional versus Human Plasma-Like Medium (HPLM) to identify compounds that were "missed" when screening using the artificial culture condition. Sets of conditional anticancer compounds spanned phases of clinical development and included non-oncology drugs were assessed. […] We also traced conditional phenotypes for several chemotherapeutics to availability of HPLM-specific metabolites and confirmed others for compounds whose reported targets are encoded by nonessential genes. Our findings establish generalizable strategies for exploiting conditional lethality in HPLM to reveal therapeutic candidates and mechanisms of action in cancer cells.
Described herein are the results of each viability screens against three cell lines: NOMO1 (an acute myeloid leukemia cell line); P12-Ichikawa (a T-cell acute lymphoblastic leukemia); and SEM (a B-cell ALL). Each assay was screened using 3 different cell culture media: homemade human plasma-Like medium with 10% dialyzed fetal bovine serum (HPLM+ds); RPMI1640 with 10% untreated FBS and 5mM glucose (RPMI+s); and RPMI1640 with 10% dialyzed fetal bovine serum and 5 mM glucose (RPMI+ds).
PROTOCOL TABLE (as described by Inglese J, Shamu CE and Guy RK. 2007)
SEQUENCE No. (e.g., 1, 2, 3, etc.); […] (e.g., Cells, Incubation, Reagent, etc.); VALUE and DESCRIPTION.
1; Cells; 5 uL; white, solid bottom 1536-well Greiner assay plate.
2; Compounds; 23 nL; Kalypsis pin tool (Wako USA) equipped with a 1536-well pin head to transfer to the assay plates.
3; Incubation; 48 hours; 37C incubation.
4; Reagent; 3 uL; CellTiter Glo (Promega).
5; Incubation; 5 min, room temperature
6; Detection; Luminescence, Viewlux PerkinElmer.
NOTES (numbers refer to Sequence numbers above)
1. Briefly, 5 ul of cell reagent was dispensed using a Multidrop Combi Dispenser. The NOMO1 and SEM cells were plated at 500 cells/well and the P12-Ichikawa line at 1000 cells/well.
2. After seeding the cells, 23 nL of MIPE 4.1 library compounds (in DMSO) were added to each plate using a Kalypsys 1536 Pintool dispenser. Bortezomib at final concentration of […] and DMSO were added to each plate as positive and negative controls respectively. For each screen, MIPE 4.1 compounds were added over an eleven-point concentration range […] in 3-fold dilutions.
3. Each plate was covered with a stainless steel gasketed lid to prevent evaporation and incubated for 48 hour at 37C, 95% relative humidity, and 5% CO2.
4-5. Three microliter CellTilter-GloTM luminescent substrate mix (Promega) reagent was added to the assay plate and incubated at room temperature for 5 min.
6. The luminescence signal was measured using a ViewLux (PerkinElmer) multiplate reader with a 2 second exposure time per plate. Data for each compound were normalized as percent viability such that measurements for DMSO and the empty well controls in each plate were defined as 100% and 0%, respectively.
Potency means the concentration at half of the fitted maximal effect.

Row | SMILES | Potency
1 | CCN1C[C@]2(OC(=O)c3ccccc3NC(C)=O)CC[C@H](OC)[C@@]34[C@H]5CC6[C@@H](OC)C[C@](O)(C(C[C@@H]23)[C@@H]14)[C@@]5(O)[C@@H]6OC | inactive
2 | COc1ccc(CC2NCCc3cc(OC)c(OC)cc32)cc1OC (stereo not given) | inactive
3 | COc1ccc(C(CN(C)C)C2(O)CCCCC2)cc1 (stereo not given) | inactive
4 | Cn1c(CCCC(=O)O)nc2cc(N(CCCl)CCCl)ccc21 | inactive
5 | COc1ccc2c(c1OC)CN1CCc3cc4c(cc3C1C2)OCO4 (stereo not given) | 1.48 µM (active)
6 | NC1=NC(=O)N2CC12 (stereo not given) | 4.18 µM (active)
7 | C[C@H]1CCCC=CC2C[C@H](O)C[C@@H]2[C@H](O)C=CC(=O)O1 (stereo not given in full) | inactive
8 | O=c1[nH]c2ccccc2n1CCCN1CCC(n2c(=O)[nH]c3cc(Cl)ccc32)CC1 | inactive
9 | COC(=O)[C@@H](N)CCCN=C(N)N[N+](=O)[O-] | inactive
10 | Cc1c(N)nc([C@H](CC(N)=O)NC[C@@H](N)C(N)=O)nc1C(=O)N[C@H](C(=O)N[C@@H](C)[C@H](O)[C@@H](C)C(=O)N[C@@H](C(=O)NCCc1nc(-c2nc(C(=O)NCCC[S+](C)C)cs2)cs1)[C@@H](C)O)C(O[C@H]1O[C@H](CO)[C@H](O)[C@@H](O)[C@@H]1O[C@H]1O[C@H](CO)[C@@H](O)[C@H](OC(N)=O)[C@H]1O)c1cnc[nH]1 (stereo not given in full) | 0.935 µM (active)
11 | COc1cc(C(=O)N2CC[C@@H](O)[C@@H](N)C2)cc2nc(-c3cc4ccccc4n3CC3CC3)n(C)c12 | 0.234 µM (active)
12 | Cc1c(C(=O)Nc2cccc(C(F)(F)F)c2)cc(-c2ccccc2)n1CCCN1CCOCC1 | inactive
13 | CSCC[C@@H](NC(=O)[C@@H](Cc1ccccc1)NC(=O)CNC(=O)CNC(=O)[C@@H](N)Cc1ccc(O)cc1)C(=O)O | inactive
14 | Cc1cc(SCc2sc(-c3ccc(C(F)(F)F)c(F)c3)nc2C)ccc1OCC(=O)O | inactive
15 | CC[C@@H]1[C@@H](C)O[C@@](O)([C@@H](C)[C@H](O)[C@H](C)[C@H]2OC(=O)C=CC=C[C@@H](C)[C@@H]([C@@H](C)[C@@H](O)[C@H](C)[C@@]3(O)C[C@H](O[C@H]4C[C@H](O)[C@H](O)[C@H](C)O4)[C@H](CC)[C@@H](C)O3)OC(=O)C=CC=C[C@@H]2C)C[C@H]1O[C@H]1C[C@H](O)[C@H](O)[C@H](C)O1 | 2.96 µM (active)
16 | CC1=C2C[C@@H]3[C@@H](CC=C4C[C@@H](O)CC[C@@]43C)[C@@H]2CC[C@]12O[C@H]1C[C@H](C)CN[C@H]1[C@H]2C | inactive
17 | c1cc2c(cc1[C@H]1OC[C@H]3[C@H]1CO[C@H]3c1ccc3c(c1)OCO3)OCO2 | inactive
18 | O=P1(N(CCCl)CCCl)NCCCO1 (stereo not given) | inactive
19 | CC[C@@H](C(N)=O)N1CCCC1=O | inactive
20 | CCOC(=O)c1cncn1[C@H](C)c1ccccc1 | inactive

Row | SMILES | Potency
21 | C[C@@]12OC(=O)[C@]1([C@@H](O)[C@@H]1C=CCCC1)NC(=O)[C@H]2CCCl | 0.166 µM (active)
22 | COC[C@H]1OC(=O)c2coc3c2[C@@]1(C)C1=C(C3=O)[C@@H]2CC[C@H](O)[C@@]2(C)C[C@@H]1OC(C)=O | 13.2 µM (active)
23 | Cc1nc(-c2ccc(-c3ccc(C(=O)N4CCc5cc6c(cc54)C4(CCN(C)CC4)CO6)cc3)c(C)c2)no1 | inactive
24 | C[C@]12CC[C@H]3[C@@H](CCC4=CC(=O)CC[C@@]43C)[C@H]1CC[C@H]2OC(=O)CCC1CCCC1 | inactive
25 | O=C(Nc1ccncc1)C(=O)c1cn(Cc2ccc(Cl)cc2)c2ccccc12 | 0.059 µM (active)
26 | c1ccc2c(CN3CCNCC3)cccc2c1 | inactive
27 | Cc1ncc(OC[C@@]2(c3cccc(F)c3)C[C@H]2C(=O)Nc2ccc(F)cn2)c(C)n1 | inactive
28 | COC[C@@H](NC(C)=O)C(=O)NCc1ccccc1 | 18.7 µM (active)
29 | Clc1ccccc1C(c1ccccc1)(c1ccccc1)n1cccn1 | inactive
30 | CCNC(=O)C[C@@H]1N=C(c2ccc(Cl)cc2)c2cc(OC)ccc2-n2c(C)nnc21 | 5.9 µM (active)
31 | N=c1c2c(-c3ccccc3)c(-c3ccccc3)n(Cc3ccccc3)c2ncn1C1CCC(O)CC1 (stereo not given) | 16.6 µM (active)
32 | CN1CCN(C(=O)O[C@H]2c3nccnc3C(=O)N2c2ccc(Cl)cn2)CC1 | inactive
33 | CC(=O)Nc1ccc(OC[C@](C)(O)C(=O)Nc2ccc([N+](=O)[O-])c(C(F)(F)F)c2)cc1 | inactive
34 | O=c1[nH]c2ccccc2n1C1CCN(Cc2ccc(-c3[nH]c4cc5ncnc5cc4nc3-c3ccccc3)cc2)CC1 | inactive
35 | CCCC[N+]1(C)[C@H]2CC(OC(=O)[C@H](CO)c3ccccc3)C[C@H]1[C@H]1O[C@H]12 (stereo not given in full) | 11.8 µM (active)
36 | C[C@](O)(CS(=O)(=O)c1ccc(F)cc1)C(=O)Nc1ccc(C#N)c(C(F)(F)F)c1 | inactive
37 | CC(C)C[C@H](CN)CC(=O)O | inactive
38 | CN(C)CCc1ccc(O)cc1 | inactive
39 | O=C(Oc1ccc([N+](=O)[O-])cc1)N1CCN(Cc2cccc(Oc3ccccc3)c2)CC1 | inactive
40 | CCC1(c2ccc(N)cc2)CCC(=O)NC1=O (stereo not given) | inactive
